{"source": "PubChem BioAssay AID1159580", "about": "(chemical genetic matrix, 2015)", "assay": "chemical genetic growth profiling, strain panel (AID 1159580);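 note: tested at 20 µM; growth read once vehicle control cultures reached saturation at 30 °C; 1 = growth at the plate median or of vehicle wells; lower values mean less growth of the strain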", "settings": "growth OD", "note": "Hit rate of the full screen: of about 5,500 compounds, about 2,000 (36%) were called active. Roughly 18% stayed inconclusive and do not appear here. Some of the results follow. Unmarked numbers belong to inactive results. Cut-off read from the data, not from the text of the source: active = normalized growth mostly below about 0.91 (no sharp cut-off); inconclusive = no clear call, values can overlap the other calls; inactive = mostly above about 0.92."}
{"smiles": "CC[C@@]1(O)C[C@H](O[C@H]2C[C@H](N(C)C)[C@H](O)[C@H](C)O2)c2c(cc3c(c2O)C(=O)c2c(O)ccc(O)c2C3=O)[C@H]1C(=O)OC", "values": [{"measurement": "normalized growth", "setting": "S. cerevisiae deletion strains, locus YJR066W, strain TOR1, hits give low values", "result": 0.957}, {"measurement": "normalized growth", "setting": "S. cerevisiae deletion strains, locus YJR075W, strain HOC1, hits give low values", "result": "0.0948 (active)"}, {"measurement": "normalized growth", "setting": "S. cerevisiae deletion strains, locus YKL009W, strain mrt4, hits give low values", "result": 0.961}, {"measurement": "normalized growth", "setting": "S. cerevisiae deletion strains, locus YKL068W, hits give low values", "result": 0.982}, {"measurement": "normalized growth", "setting": "S. cerevisiae deletion strains, locus YKL085W, strain MDH1 (second series), hits give low values", "result": 1}, {"measurement": "normalized growth", "setting": "S. cerevisiae deletion strains, locus YKL085W, strain MDH1, hits give low values", "result": 1}, {"measurement": "normalized growth", "setting": "S. cerevisiae deletion strains, locus YKL160W, strain elf1, hits give low values", "result": 0.924}, {"measurement": "normalized growth", "setting": "S. cerevisiae deletion strains, locus YKR001C, strain vps1, hits give low values", "result": "0.0857 (active)"}, {"measurement": "normalized growth", "setting": "S. cerevisiae deletion strains, locus YKR026C, strain gcn3, hits give low values", "result": 0.994}, {"measurement": "normalized growth", "setting": "S. cerevisiae deletion strains, locus YKR091W, strain srl3, hits give low values", "result": 0.958}, {"measurement": "normalized growth", "setting": "S. cerevisiae deletion strains, locus YLL001W, strain dnm1, hits give low values", "result": "0.884 (active)"}, {"measurement": "normalized growth", "setting": "S. cerevisiae deletion strains, locus YLL026W, hits give low values", "result": 0.975}, {"measurement": "normalized growth", "setting": "S. cerevisiae deletion strains, locus YLL041C, strain sdh2, hits give low values", "result": 0.935}, {"measurement": "normalized growth", "setting": "S. cerevisiae deletion strains, locus YLR027C, strain aat2, hits give low values", "result": 0.975}, {"measurement": "normalized growth", "setting": "S. cerevisiae deletion strains, locus YLR039C, strain RIC1, hits give low values", "result": "0.113 (active)"}, {"measurement": "normalized growth", "setting": "S. cerevisiae deletion strains, locus YLR058C, strain SHM2, hits give low values", "result": "0.0794 (active)"}, {"measurement": "normalized growth", "setting": "S. cerevisiae deletion strains, locus YLR102C, strain apc9, hits give low values", "result": "0.467 (active)"}, {"measurement": "normalized growth", "setting": "S. cerevisiae deletion strains, locus YLR113W, strain HOG1, hits give low values", "result": 0.95}, {"measurement": "normalized growth", "setting": "S. cerevisiae deletion strains, locus YLR221C, strain rsa3, hits give low values", "result": "0.877 (active)"}, {"measurement": "normalized growth", "setting": "S. cerevisiae deletion strains, locus YLR258W, strain gsy2, hits give low values", "result": "0.905 (active)"}, {"measurement": "normalized growth", "setting": "S. cerevisiae deletion strains, locus YLR262C, strain YPT6 (second series), hits give low values", "result": "0.701 (active)"}, {"measurement": "normalized growth", "setting": "S. cerevisiae deletion strains, locus YLR262C, strain YPT6, hits give low values", "result": "0.13 (active)"}, {"measurement": "normalized growth", "setting": "S. cerevisiae deletion strains, locus YLR268W, strain sec22, hits give low values", "result": "0.112 (active)"}, {"measurement": "normalized growth", "setting": "S. cerevisiae deletion strains, locus YLR320W, strain mms22, hits give low values", "result": "0.844 (active)"}, {"measurement": "normalized growth", "setting": "S. cerevisiae deletion strains, locus YLR330W, strain CHS5, hits give low values", "result": "0.0655 (active)"}, {"measurement": "normalized growth", "setting": "S. cerevisiae deletion strains, locus YLR342W, strain FKS1 (second series), hits give low values", "result": "0.0959 (active)"}, {"measurement": "normalized growth", "setting": "S. cerevisiae deletion strains, locus YLR342W, strain FKS1, hits give low values", "result": "0.865 (active)"}, {"measurement": "normalized growth", "setting": "S. cerevisiae deletion strains, locus YLR357W, strain rsc2, hits give low values", "result": 0.907}, {"measurement": "normalized growth", "setting": "S. cerevisiae deletion strains, locus YLR370C, strain arc18, hits give low values", "result": "0.88 (active)"}, {"measurement": "normalized growth", "setting": "S. cerevisiae deletion strains, locus YLR371W, strain rom2, hits give low values", "result": "0.15 (active)"}, {"measurement": "normalized growth", "setting": "S. cerevisiae deletion strains, locus YLR384C, strain iki3, hits give low values", "result": 0.957}, {"measurement": "normalized growth", "setting": "S. cerevisiae deletion strains, locus YLR418C, strain cdc73, hits give low values", "result": "0.138 (active)"}, {"measurement": "normalized growth", "setting": "S. cerevisiae deletion strains, locus YML016C, strain PPZ1, hits give low values", "result": "0.0829 (active)"}, {"measurement": "normalized growth", "setting": "S. cerevisiae deletion strains, locus YML032C, strain rad52, hits give low values", "result": "0.121 (active)"}, {"measurement": "normalized growth", "setting": "S. cerevisiae deletion strains, locus YML120C, strain ndi1, hits give low values", "result": 1.02}, {"measurement": "normalized growth", "setting": "S. cerevisiae deletion strains, locus YML124C, strain tub3, hits give low values", "result": "0.195 (active)"}, {"measurement": "normalized growth", "setting": "S. cerevisiae deletion strains, locus YMR058W, strain fet3, hits give low values", "result": "0.416 (active)"}, {"measurement": "normalized growth", "setting": "S. cerevisiae deletion strains, locus YMR078C, strain ctf18, hits give low values", "result": "0.147 (active)"}, {"measurement": "normalized growth", "setting": "S. cerevisiae deletion strains, locus YMR125W, strain sto1, hits give low values", "result": 1.02}, {"measurement": "normalized growth", "setting": "S. cerevisiae deletion strains, locus YMR129W, hits give low values", "result": 0.997}, {"measurement": "normalized growth", "setting": "S. cerevisiae deletion strains, locus YMR205C, strain PFK2, hits give low values", "result": "0.871 (active)"}, {"measurement": "normalized growth", "setting": "S. cerevisiae deletion strains, locus YMR223W, strain ubp8, hits give low values", "result": "0.157 (active)"}, {"measurement": "normalized growth", "setting": "S. cerevisiae deletion strains, locus YMR231W, strain pep5, hits give low values", "result": 1}, {"measurement": "normalized growth", "setting": "S. cerevisiae deletion strains, locus YMR263W, strain SAP30, hits give low values", "result": "0.377 (active)"}, {"measurement": "normalized growth", "setting": "S. cerevisiae deletion strains, locus YMR307W, strain GAS1, hits give low values", "result": "0.149 (active)"}, {"measurement": "normalized growth", "setting": "S. cerevisiae deletion strains, locus YNL067W, strain RPL9B, hits give low values", "result": "0.0765 (active)"}, {"measurement": "normalized growth", "setting": "S. cerevisiae deletion strains, locus YNL071W, strain lat1, hits give low values", "result": 0.951}, {"measurement": "normalized growth", "setting": "S. cerevisiae deletion strains, locus YNL153C, strain GIM3, hits give low values", "result": "0.0856 (active)"}, {"measurement": "normalized growth", "setting": "S. cerevisiae deletion strains, locus YNL183C, strain NPR1, hits give low values", "result": 0.941}, {"measurement": "normalized growth", "setting": "S. cerevisiae deletion strains, locus YNL209W, strain ssb2, hits give low values", "result": "0.82 (active)"}, {"measurement": "normalized growth", "setting": "S. cerevisiae deletion strains, locus YNL233W, strain BNI4, hits give low values", "result": "0.0884 (active)"}, {"measurement": "normalized growth", "setting": "S. cerevisiae deletion strains, locus YNL248C, strain rpa49, hits give low values", "result": 0.974}, {"measurement": "normalized growth", "setting": "S. cerevisiae deletion strains, locus YNL250W, strain rad50, hits give low values", "result": "0.738 (active)"}, {"measurement": "normalized growth", "setting": "S. cerevisiae deletion strains, locus YNL271C, strain bni1, hits give low values", "result": 0.96}, {"measurement": "normalized growth", "setting": "S. cerevisiae deletion strains, locus YNL298W, strain CLA4, hits give low values", "result": 0.98}, {"measurement": "normalized growth", "setting": "S. cerevisiae deletion strains, locus YNL307C, strain MCK1, hits give low values", "result": "0.0826 (active)"}, {"measurement": "normalized growth", "setting": "S. cerevisiae deletion strains, locus YNL322C, strain KRE1 (second series), hits give low values", "result": 0.972}, {"measurement": "normalized growth", "setting": "S. cerevisiae deletion strains, locus YNR049C, strain mso1, hits give low values", "result": 0.926}, {"measurement": "normalized growth", "setting": "S. cerevisiae deletion strains, locus YNR052C, strain pop2, hits give low values", "result": "0.0986 (active)"}, {"measurement": "normalized growth", "setting": "S. cerevisiae deletion strains, locus YOL012C, strain htz1", "result": 0.253}, {"measurement": "normalized growth", "setting": "S. cerevisiae deletion strains, locus YOL147C, strain pex11, hits give low values", "result": "0.13 (active)"}, {"measurement": "normalized growth", "setting": "S. cerevisiae deletion strains, locus YOR001W, strain rrp6, hits give low values", "result": 1.01}, {"measurement": "normalized growth", "setting": "S. cerevisiae deletion strains, locus YOR061W, strain CKA2, hits give low values", "result": "0.0764 (active)"}, {"measurement": "normalized growth", "setting": "S. cerevisiae deletion strains, locus YOR069W, strain VPS5, hits give low values", "result": "0.0745 (active)"}, {"measurement": "normalized growth", "setting": "S. cerevisiae deletion strains, locus YOR070C, strain gyp1, hits give low values", "result": 0.989}, {"measurement": "normalized growth", "setting": "S. cerevisiae deletion strains, locus YOR080W, strain dia2, hits give low values", "result": 0.916}, {"measurement": "normalized growth", "setting": "S. cerevisiae deletion strains, locus YOR083W, strain WHI5, hits give low values", "result": 0.918}, {"measurement": "normalized growth", "setting": "S. cerevisiae deletion strains, locus YOR106W, strain vam3, hits give low values", "result": "0.703 (active)"}, {"measurement": "normalized growth", "setting": "S. cerevisiae deletion strains, locus YOR136W, strain idh2, hits give low values", "result": "0.203 (active)"}, {"measurement": "normalized growth", "setting": "S. cerevisiae deletion strains, locus YOR144C, strain elg1, hits give low values", "result": "0.298 (active)"}, {"measurement": "normalized growth", "setting": "S. cerevisiae deletion strains, locus YOR184W, strain ser1, hits give low values", "result": "0.0852 (active)"}, {"measurement": "normalized growth", "setting": "S. cerevisiae deletion strains, locus YOR231W, strain MKK1, hits give low values", "result": 0.975}, {"measurement": "normalized growth", "setting": "S. cerevisiae deletion strains, locus YOR265W, strain rbl2, hits give low values", "result": "0.899 (active)"}, {"measurement": "normalized growth", "setting": "S. cerevisiae deletion strains, locus YOR270C, strain vph1, hits give low values", "result": "0.656 (active)"}, {"measurement": "normalized growth", "setting": "S. cerevisiae deletion strains, locus YOR290C, strain snf2, hits give low values", "result": "0.711 (active)"}, {"measurement": "normalized growth", "setting": "S. cerevisiae deletion strains, locus YOR316C, strain cot1, hits give low values", "result": "0.21 (active)"}, {"measurement": "normalized growth", "setting": "S. cerevisiae deletion strains, locus YPL051W, strain arl3, hits give low values", "result": "0.756 (active)"}, {"measurement": "normalized growth", "setting": "S. cerevisiae deletion strains, locus YPL078C, strain atp4, hits give low values", "result": "0.867 (active)"}, {"measurement": "normalized growth", "setting": "S. cerevisiae deletion strains, locus YPL106C, strain sse1, hits give low values", "result": 0.909}, {"measurement": "normalized growth", "setting": "S. cerevisiae deletion strains, locus YPL240C, strain hsp82, hits give low values", "result": 0.933}, {"measurement": "normalized growth", "setting": "S. cerevisiae deletion strains, locus YPL241C, strain CIN2, hits give low values", "result": "0.0834 (active)"}, {"measurement": "normalized growth", "setting": "S. cerevisiae deletion strains, locus YPL256C, strain CLN2, hits give low values", "result": 0.983}, {"measurement": "normalized growth", "setting": "S. cerevisiae deletion strains, locus YPR119W, strain clb2, hits give low values", "result": "0.2 (active)"}, {"measurement": "normalized growth", "setting": "S. cerevisiae deletion strains, locus YPR141C, strain kar3, hits give low values", "result": 0.967}, {"measurement": "normalized growth", "setting": "S. cerevisiae deletion strains, locus YPR163C, strain tif3, hits give low values", "result": "0.115 (active)"}, {"measurement": "normalized growth", "setting": "S. cerevisiae deletion strains, locus YPR167C, strain met16, hits give low values", "result": "0.125 (active)"}, {"measurement": "normalized growth", "setting": "S. cerevisiae deletion strains, strain wtn01, hits give low values", "result": "0.0957 (active)"}, {"measurement": "normalized growth", "setting": "S. cerevisiae strains, strain wild type, hits give low values", "result": "0.0706 (active)"}]}
